According to PubChem BioAssay (NCATS):
Values without a mark were called inactive. Results filed as inconclusive are left out. A call without a number means that no potency is given here. The source made the active and inactive calls. Unless noted, the call rests on the fitted dose curve; in most records, active means well fitted curve in the direction sought with a large enough effect; inconclusive means small, poorly fitted or top-dose-only effect, or another doubt; inactive means no such curve, though single readings can be large; an effect the other way counts as inactive or inconclusive.

Assays:
[1] = biological target: 3',5'-cyclic-AMP phosphodiesterase 4B (Homo sapiens) (UniProt Q07343); experiment: qHTS Assay for Inhibitors of PDE-IV (AID 607; active means well fitted activation curve with a large enough effect in the main read-out, with a control signal flat, not every such curve was filed as active)
Outline: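 HEK293 ACTOne cells with CNG channel (1000/well), endogenous PDE4; membrane potential dye, compounds up to 22.9 uM final. Fluorescence Ex 535/Em 590; RO 20-1724 (100 uM final) as reference.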

[2] = biological target: Cytochrome P450 3A4 (Homo sapiens) (UniProt P08684); experiment: qHTS Assay for Inhibitors and Substrates of Cytochrome P450 3A4 (AID 884); further: nearly all actives have a fitted effect of over 50% in size; further: potency means the concentration at half of the fitted maximal effect
Outline: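 Luminescent readout of luciferin produced by CYP3A4 (20 nM) dealkylation of Luciferin-PPXE, 25 uM (its KM). NADPH-driven reaction ran 60 min at RT after 10 min compound preincubation; data scaled to 57 uM ketoconazole as 100% inhibition.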

[3] = biological target: Guanine nucleotide-binding protein G(i) subunit alpha-1 (Homo sapiens) (UniProt P63096); experiment: qHTS Assay for Inhibitors of RGS12 GoLoco Motif Activity (Green Fluorophore) (AID 879);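 further: negative values mean loss of peptide binding seen as reduced polarization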
Outline: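 A drop in FITC polarization marked displacement of the FITC-tagged RGS12 GoLoco peptide (10 nM) from Gαi1 (50 nM). Compounds were incubated 10 min at room temperature in Tris pH 7.5 buffer containing 150 mM NaCl, 0.1 mM GDP and 0.05% NP40; unlabeled peptide titration served as control.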

[4] = biological target: Cytochrome P450 3A4 (Homo sapiens) (UniProt P08684); experiment: qHTS Assay for Activators of Cytochrome P450 3A4 (AID 885); further: nearly all actives have a fitted effect of over 65% in size
Outline: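 Human CYP3A4 dealkylates Luciferin-PPXE to luciferin, which luciferase detection converts to light. Substrate was at its KM (25uM), buffer 200mM KPO4, reaction 60 min at RT.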

[5] = biological target: Cytochrome P450 2C9 (Homo sapiens) (UniProt P11712); experiment: qHTS Assay for Inhibitors and Substrates of Cytochrome P450 2C9 (AID 883); further: nearly all actives have a fitted effect of over 60% in size; further: potency means the concentration at half of the fitted maximal effect
Outline: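 Luminescent read-out of deoxyluciferin hydroxylation, normalized to 57uM sulphaphenazole (AC100). Reaction: 10nM enzyme, 100uM Luciferin-H (equal to KM), 25mM KPO4, 10 min compound preincubation, then 60 min with NADPH regeneration, both at 37C.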

[6] = biological target: Cytochrome P450 2D6 (Homo sapiens) (UniProt P10635); experiment: qHTS Assay for Inhibitors and Substrates of Cytochrome P450 2D6 (AID 891); conditions: recombinant CYP2D6, luciferin-ME EGE luminescence; further: potency means the concentration at half of the fitted maximal effect; nearly all actives have a fitted effect of over 60% in size
Outline: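 Luminescent read-out of luciferin formed by 5 nM human CYP2D6 demethylating 30 uM Luciferin-ME EGE (Km level) over 60 min at room temperature after NADPH regeneration addition. Data normalized to full inhibition by 1.43 uM quinidine.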

[7] = qHTS Assay for Identification of Small Molecule Antagonists for NFkB Signaling Pathway (AID 895; active means well fitted inhibition curve with a large enough effect in the signal ratio, with a control signal flat, not every such curve was filed as active; the % refers to the signal ratio)
Outline: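 Beta-lactamase reporter read-out (460 and 530 nm emission ratio, 405 nm excitation, 2 hrs substrate loading RT) after 5 hr stimulation with 10 pM TNF alpha in compound-treated NFkB-bla ME-180 cells in low-serum medium.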

[8] = Cellular Toxicity (caspase-3) HepG2 (AID 654);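 further: cells exposed to compound for 16 hours before reading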
Outline: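 Concentration-response AC50 values reflect caspase-3/7 induction in HepG2 cells after 16 hours of compound exposure, quantified by luminescence from liberated aminoluciferin and referenced to 100 uM tamoxifen as full stimulation.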

[9] = Cellular Toxicity (caspase-3) Jurkat (AID 655); conditions: Jurkat caspase-3 activation, luminescence, DMSO = 0%, tamoxifen = 100%; at 92.2 µM (top of the series);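 further: cells exposed to compound for 16 h at 37 °C before reading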
Outline: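 Jurkat cells (5000/well) in complete medium were treated with compounds for 16 hr at 37 °C, then Caspase-Glo 3/7 luminescence was read after 20 min at room temperature. Data normalized to DMSO (basal) and 100 uM tamoxifen (100%); AC50 from Hill fit.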

[10] = Cellular Toxicity (caspase-3) HUV-EC-C (AID 656)
Outline: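 HUV-EC-C endothelial cells, 1000/well, were pre-incubated 5 hr at 37°C, then exposed to compounds for 16 hr at 37°C. Caspase-Glo 3/7 luminescence was read after 20 min at room temperature. AC50 came from Hill fits, normalized to DMSO and 100 uM tamoxifen.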

[11] = Cellular Toxicity (caspase-3) SHSY5Y (AID 657)
Outline: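 SH-SY5Y human neuroblastoma cells (1500/well) were treated with compounds for 16 h at 37 °C, then Caspase-Glo 3/7 luminescence was read after 1 h at room temperature. Data normalized to DMSO and 10 uM staurosporine; AC50 from Hill fits.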

[12] = Cellular Toxicity (caspase-3) BJ (AID 658)
Outline: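 Caspase-Glo 3/7 luminescence, read 1 hr after reagent at room temperature, in normal BJ fibroblasts exposed 16 hours at 37 °C. AC50 values from Hill-equation concentration-response, scaled between DMSO basal and 10 uM staurosporine as 100%.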

[13] = Cellular Toxicity (caspase-3) MRC-5 (AID 659)
Outline: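 Luminescent Caspase-Glo 3/7 read-out (1 h, room temperature) after a 16 h, 37 °C compound exposure of MRC-5 lung fibroblasts at 1500 cells/well. Concentration-response AC50 from Hill equation; 0% DMSO, 100% 10 uM staurosporine.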

[14] = Cellular Toxicity (caspase-3) Mesangial (AID 660);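 further: combined caspase 3 and 7 activity read by Caspase-Glo luminescence; cells exposed to compound for 16 h before the caspase read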
Outline: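 AC50 values come from Hill-equation fits of caspase 3/7 activation, measured as Caspase-Glo luminescence in human glomerular mesangial cells exposed to compound for 16 h at 37 °C; 100% set by 100 uM tamoxifen.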

[15] = Cellular Toxicity (caspase-3) SK-N-SH (AID 661)
Outline: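 Apoptosis readout in SK-N-SH neuroblastoma: Caspase-Glo 3/7 luminescence following 16 hr treatment in complete culture medium. Normalization used DMSO and 10 uM staurosporine controls.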

[16] = Cellular Toxicity (caspase-3) H-4-II-E (AID 663); conditions: Potency: caspase-3 activation;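 further: cells exposed to compound for 16 hr before readout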
Outline: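 Caspase 3/7 activation measured by luminescent aminoluciferin substrate cleavage after 16 hr compound treatment of H-4-II-E cells in complete medium. Increase normalized between DMSO (basal) and 100 uM tamoxifen (100%); Hill-equation AC50 from concentration-response.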

[17] = Cellular Toxicity (caspase-3) Hek293 (AID 664);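 further: cells exposed to compound for 16 h at 37 °C before readout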
Outline: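 Apoptosis readout: Caspase-Glo 3/7 signal in human HEK293 cells following 16-hour compound incubation. Responses scaled between DMSO baseline and 100 uM tamoxifen.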

[18] = Cellular Toxicity (caspase-3) N2a (AID 665);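 further: compound exposure lasted 16 h at 37 °C before readout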
Outline: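 Concentration-response qHTS: compound-induced caspase-3/7 luminescence in N2a cells (16 h, 37 °C), relative to DMSO and 10 uM staurosporine controls; AC50 obtained using the standard Hill equation.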

[19] = Cellular Toxicity (caspase-3) NIH 3T3 (AID 666)
Outline: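 Activity: caspase-3/7 induction, NIH 3T3 cells, 16 hr treatment at 37°C, luminescent Caspase-Glo detection; AC50 via Hill equation.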

[20] = Cellular Toxicity (caspase-3) Renal Proximal Tubule (AID 667);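 further: cells exposed to compound for 16 hours at 37 °C before detection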
Outline: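 Primary rat proximal tubule cells, 1000/well, 5 h plating at 37 °C, then compound 16 h at 37 °C. Caspase-Glo 3/7 reagent, 1 h RT, luminescence. Normalized to DMSO (basal) and 10 uM staurosporine (100%); Hill-fit AC50.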

Chain of Cytochrome P450 2C9 (Homo sapiens) (P11712 whole entry, looked up): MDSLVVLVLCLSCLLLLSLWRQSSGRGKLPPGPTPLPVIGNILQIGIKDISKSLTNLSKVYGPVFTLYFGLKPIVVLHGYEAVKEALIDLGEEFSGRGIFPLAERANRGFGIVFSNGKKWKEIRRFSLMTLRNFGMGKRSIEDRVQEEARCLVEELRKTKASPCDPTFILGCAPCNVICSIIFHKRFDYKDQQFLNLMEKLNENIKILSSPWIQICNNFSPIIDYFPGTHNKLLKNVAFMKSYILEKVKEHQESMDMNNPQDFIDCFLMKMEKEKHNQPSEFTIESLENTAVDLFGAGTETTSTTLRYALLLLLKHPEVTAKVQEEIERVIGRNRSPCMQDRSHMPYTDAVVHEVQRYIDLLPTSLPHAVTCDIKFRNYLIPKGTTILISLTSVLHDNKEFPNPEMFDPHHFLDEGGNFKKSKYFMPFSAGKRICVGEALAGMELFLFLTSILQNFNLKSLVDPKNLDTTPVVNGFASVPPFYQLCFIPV
Chain of Cytochrome P450 3A4 (Homo sapiens) (P08684 whole entry, looked up): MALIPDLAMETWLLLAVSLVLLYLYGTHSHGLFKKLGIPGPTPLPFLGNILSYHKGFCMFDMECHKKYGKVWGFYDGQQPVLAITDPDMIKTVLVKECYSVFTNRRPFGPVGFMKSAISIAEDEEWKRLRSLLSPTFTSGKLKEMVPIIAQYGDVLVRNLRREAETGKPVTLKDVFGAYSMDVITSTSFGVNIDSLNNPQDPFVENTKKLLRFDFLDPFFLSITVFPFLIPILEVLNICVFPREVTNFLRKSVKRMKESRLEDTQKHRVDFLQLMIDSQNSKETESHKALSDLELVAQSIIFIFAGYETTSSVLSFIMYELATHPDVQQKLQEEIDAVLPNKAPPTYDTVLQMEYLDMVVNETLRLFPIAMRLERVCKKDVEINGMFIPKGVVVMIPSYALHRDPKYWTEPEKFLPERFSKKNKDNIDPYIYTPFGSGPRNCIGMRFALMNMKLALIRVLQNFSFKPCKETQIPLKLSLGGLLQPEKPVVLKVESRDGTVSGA
Chain of Guanine nucleotide-binding protein G(i) subunit alpha-1 (Homo sapiens) (P63096 whole entry, looked up): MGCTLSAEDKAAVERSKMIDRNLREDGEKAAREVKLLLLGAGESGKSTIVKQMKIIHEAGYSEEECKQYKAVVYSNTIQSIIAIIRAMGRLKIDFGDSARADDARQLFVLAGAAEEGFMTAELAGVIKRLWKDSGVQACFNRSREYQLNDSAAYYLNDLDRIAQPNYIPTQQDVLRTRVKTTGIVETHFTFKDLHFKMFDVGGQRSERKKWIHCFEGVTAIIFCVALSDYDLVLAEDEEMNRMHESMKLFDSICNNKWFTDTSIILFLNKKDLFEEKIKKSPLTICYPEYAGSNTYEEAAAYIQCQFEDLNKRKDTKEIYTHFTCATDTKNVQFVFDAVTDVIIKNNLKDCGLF
Chain of 3',5'-cyclic-AMP phosphodiesterase 4B (Homo sapiens) (Q07343 whole entry, looked up): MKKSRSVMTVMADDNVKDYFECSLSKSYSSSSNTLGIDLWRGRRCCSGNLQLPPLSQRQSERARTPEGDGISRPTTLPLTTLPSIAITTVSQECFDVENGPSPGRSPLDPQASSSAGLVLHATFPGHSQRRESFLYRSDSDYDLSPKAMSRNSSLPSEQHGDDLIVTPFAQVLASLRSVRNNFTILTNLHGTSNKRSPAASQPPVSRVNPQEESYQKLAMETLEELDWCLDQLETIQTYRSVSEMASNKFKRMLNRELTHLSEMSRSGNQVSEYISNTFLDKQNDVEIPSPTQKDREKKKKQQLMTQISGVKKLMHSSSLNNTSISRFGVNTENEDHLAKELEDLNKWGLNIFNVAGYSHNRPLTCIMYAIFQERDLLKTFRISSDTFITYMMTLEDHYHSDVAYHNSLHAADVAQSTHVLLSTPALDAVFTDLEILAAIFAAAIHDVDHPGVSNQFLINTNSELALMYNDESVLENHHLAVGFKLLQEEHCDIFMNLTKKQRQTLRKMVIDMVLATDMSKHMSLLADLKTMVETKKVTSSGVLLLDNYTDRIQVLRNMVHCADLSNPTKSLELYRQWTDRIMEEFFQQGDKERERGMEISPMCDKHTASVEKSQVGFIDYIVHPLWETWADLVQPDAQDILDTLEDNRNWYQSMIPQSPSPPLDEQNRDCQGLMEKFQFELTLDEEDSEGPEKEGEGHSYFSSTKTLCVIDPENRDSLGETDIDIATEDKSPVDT
Chain of Cytochrome P450 2D6 (Homo sapiens) (P10635 whole entry, looked up): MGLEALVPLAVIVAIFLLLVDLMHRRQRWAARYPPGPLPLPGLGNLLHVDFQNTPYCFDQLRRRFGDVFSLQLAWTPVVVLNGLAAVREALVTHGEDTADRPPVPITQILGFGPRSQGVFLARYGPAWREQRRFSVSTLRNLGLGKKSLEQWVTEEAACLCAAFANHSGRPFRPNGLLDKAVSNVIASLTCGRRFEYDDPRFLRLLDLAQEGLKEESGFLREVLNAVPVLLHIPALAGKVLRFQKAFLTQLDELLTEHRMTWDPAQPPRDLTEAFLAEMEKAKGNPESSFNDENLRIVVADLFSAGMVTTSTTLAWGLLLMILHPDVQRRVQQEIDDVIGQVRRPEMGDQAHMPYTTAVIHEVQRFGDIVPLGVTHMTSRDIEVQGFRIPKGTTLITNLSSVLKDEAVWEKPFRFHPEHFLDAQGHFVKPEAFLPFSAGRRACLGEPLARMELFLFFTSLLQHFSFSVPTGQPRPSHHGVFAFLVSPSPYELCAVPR

In the case of `CNCCc1ccccn1`, the outcome [1] is reported as “inactive” and the Potency [2] is reported as “inactive”.

With `NS(=O)(=O)Cc1noc2ccccc12` the outcome [1] was “inactive”, the outcome [3] was “inactive” and the outcome [4] was “inactive”.

For `c1ccc(CC2=NCCN2)cc1`, the outcome [1] was “inactive”.

In the case of `CC(C)(C)NC[C@H](O)COc1nsnc1N1CCOCC1`, the outcome [1] is reported as “inactive” and the outcome [3] is reported as “inactive”.

In the case of `C[N+]1(C)CCC(=C(c2ccccc2)c2ccccc2)CC1`, the outcome [1] is reported as “inactive”.

In the case of `Cc1cc(-c2ccccc2)nnc1NCCN1CCOCC1`, the outcome [1] is reported as “inactive” and the outcome [4] is reported as “inactive”.

For `COc1cc(C)nc(-n2nc(C)cc2OC)n1`, the outcome [1] was “inactive”.

In the case of `COc1cc(N)c(Cl)cc1C(=O)NC1CCN(Cc2ccccc2)CC1`, the outcome [1] is reported as “inactive”, the Potency [5] is reported as “inactive” and the Potency [2] is reported as 12.6 µM (active). For the same compound, the outcome [4] was “inactive” and the Potency [6] was 0.0126 µM (active).

In the case of `CC[C@H](c1ccc(O)cc1)[C@@H](CC)c1ccc(O)cc1`, the outcome [1] is reported as “inactive” and the outcome [4] is reported as “inactive”.

For `NS(=O)(=O)c1cc(C(=O)O)cc(N2CCCC2)c1Oc1ccccc1`, the outcome [1] was “inactive”.

For `NC(N)=NCc1cccc(I)c1`, the outcome [1] was “inactive”, the outcome [3] was “inactive” and the outcome [7] was “inactive”.

With `Cl/C(=C\n1cncn1)c1ccc(Cl)cc1Cl` the outcome [1] was “inactive”.

In the case of `CCCN(CCC)S(=O)(=O)c1ccc(C(=O)O)cc1`, the outcome [1] is reported as “inactive”, the outcome [8] is reported as “inactive” and the caspase-3 activation [9] is reported as 1.65%. For the same compound, the outcome [10] was “inactive”, the outcome [11] was “inactive” and the outcome [12] was “inactive”. The outcome [13] was “inactive”, the outcome [14] was “inactive” and the outcome [15] was “inactive”. For the same compound, the Potency [16] was “inactive”, the outcome [17] was “inactive” and the outcome [18] was “inactive”. The outcome [19] was “inactive”, the outcome [20] was “inactive” and the Potency [2] was “inactive”.

In the case of `O=C(O)CCC(=O)Nc1ccc(S(=O)(=O)Nc2nccs2)cc1`, the outcome [1] is reported as “inactive”.

For `CCCc1ncc(C[n+]2ccccc2C)c(N)n1`, the outcome [1] was “inactive” and the Potency [2] was “inactive”.

In the case of `CCN(CC)CCNc1ccc(CO)c2sc3ccccc3c(=O)c12`, the outcome [1] is reported as “inactive”, the outcome [4] is reported as “inactive” and the Potency [6] is reported as 5.01 µM (active).

In the case of `O=C1C(O)=C(O)C(=O)C(O)=C1O`, the outcome [1] is reported as “inactive” and the Potency [2] is reported as “inactive”.

For `COc1cc(NS(=O)(=O)c2ccc(N)cc2)ncn1`, the outcome [1] was “inactive”.

With `COc1cc(C(=O)NCc2ccc(OCCN(C)C)cc2)cc(OC)c1OC` the outcome [1] was “inactive” and the outcome [5] was “inactive”.

For `N=C(N)N1CCc2ccccc2C1`, the outcome [1] was “inactive”.

In the case of `Nc1ccc(C(=O)NCC(=O)O)cc1`, the outcome [1] is reported as “inactive” and the Potency [2] is reported as “inactive”.

In the case of `CCCCNc1ccc(C(=O)OCCOCCOCCOCCOCCOCCOCCOCCOCCOC)cc1`, the outcome [1] is reported as “inactive”.

In the case of `CN(C)CCC[C@@]1(c2ccc(F)cc2)OCc2cc(C#N)ccc21`, the outcome [1] is reported as “inactive”, the outcome [3] is reported as “inactive” and the Potency [5] is reported as 3.16 µM (active). For the same compound, the Potency [2] was “inactive” and the outcome [4] was “inactive”.

For `Nc1ccc(S(=O)(=O)Nc2cnc3ccccc3n2)cc1`, the outcome [1] was “inactive” and the outcome [4] was “inactive”.
